Experimental data: PubChem BioAssay (Tox21)
Inconclusive results are not listed. A call without a number means that no potency is given here. Values without a mark were called inactive. Calls of active or inactive are those of the source. Unless noted, calls come from the whole dose curve; as a rule, active = well fitted curve in the direction sought with a large enough effect in the repeat runs; inconclusive = weak or mixed curves; inactive = no such curve, though single readings can be large; an effect the other way counts as inactive or inconclusive.

Legend:
[1] = qHTS assay to identify small molecule agonists of the vitamin D receptor (VDR) signaling pathway - cell viability counter screen (AID 743224); note: nearly all actives have a fitted effect of over 50% in size; note: potency is the fitted concentration of half-maximal effect
Method in brief: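 VDR-bla cells, 4 h after plating, exposed to compounds for 16 h at 37C; viability then read in the same wells as CellTiter-Glo luminescence after 30 min at room temperature, following the bla FRET read.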

[2] = qHTS assay to identify small molecule antagonists of the vitamin D receptor (VDR) signaling pathway - cell viability counter screen (AID 743225); note: nearly all actives have a fitted effect of over 50% in size
Method in brief: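 Read-out: CellTiter-Glo luminescence measured 30 min after reagent addition at room temperature. Cells were VDR-bla HEK 293T exposed 16 h at 37C, 5% CO2, to compound with 3 nM final calcitriol agonist.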

[3] = qHTS assay to identify small molecule agonists of the NFkB signaling pathway - cell viability counter screen (AID 1159515; calls by dose curve; note: nearly all actives have a fitted effect of over 55% in size; note: potency is the fitted concentration of half-maximal effect)
Method in brief: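 NFkB-bla ME-180 cells, 2,000/well, plated overnight at 37 C; compound added for 5 hr at 37 C. Viability read in the same wells as the bla reporter, by CellTiter-Glo luminescence after 30 min at room temperature.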

[4] = qHTS assay to identify small molecule agonists of the endoplasmic reticulum stress response signaling pathway (AID 1159516; active = well fitted activation curve with a large enough effect in the signal ratio in the repeat runs, not every such curve was filed as active; the % refers to the signal ratio)
Method in brief: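 CellSensor ESRE-bla HeLa cells, 1,500 per well, plated overnight, then exposed to compounds for 5 hr at 37 C. Beta-lactamase reporter read with LiveBLAzer B/G FRET substrate after 2 hr at room temperature, 405 nm excitation, 460 and 530 nm emission.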

[5] = qHTS assay to identify small molecule agonists of the endoplasmic reticulum stress response signaling pathway - cell viability counter screen (AID 1159517; calls by dose curve;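 note: HeLa cells carrying an ER stress response element beta-lactamase reporter; series mostly up to about 61 µM; nearly all actives have a fitted effect of over 50% in size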)
Method in brief: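 HeLa cells carrying an ESRE-driven beta-lactamase reporter receive compound for 5 hr at 37 C. Cell viability is then gauged with CellTiter-Glo by luminescence, 30 min at room temperature.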

[6] = qHTS assay to identify small molecule antagonists of the retinoid-related orphan receptor gamma (ROR-gamma) signaling pathway - cell viability counter screen (AID 1159520); note: nearly all actives have a fitted effect of over 50% in size; note: potency is the fitted concentration of half-maximal effect
Method in brief: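 Cytotoxicity was read from cellular ATP (CellTiter-Glo luminescence) after 16 hr at 37 C with 1 uM doxycycline induction. The inducer was added 2 hr after compound transfer to Tet-on ROR gamma CHO cells.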

[7] = qHTS assay to identify small molecule agonists of the AP-1 signaling pathway - cell viability counter screen (AID 1159525; calls by dose curve; note: nearly all actives have a fitted effect of over 55% in size)
Method in brief: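 Luminescent ATP readout (Cell Titer Glo, 30 min RT), normalised to DMSO and tetra n-octyl ammonium bromide controls. Cells were ME-180 AP-1-bla in 0.5% dialyzed FBS Opti-MEM, with a 5 h, 37 °C compound exposure.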

[8] = qHTS assay to identify small molecule agonists of the AP-1 signaling pathway (AID 1159526; calls by dose curve; note: potency is the fitted concentration of half-maximal effect)
[9] = target: Retinoic acid receptor RXR-alpha (Homo sapiens) (UniProt P19793); test: qHTS assay to identify small molecule agonists of the RXR signaling pathway (AID 1159527; calls by dose curve; note: nearly all actives have a fitted effect of over 35% in size)
Retinoic acid receptor RXR-alpha (Homo sapiens), sequence (P19793 whole entry, looked up): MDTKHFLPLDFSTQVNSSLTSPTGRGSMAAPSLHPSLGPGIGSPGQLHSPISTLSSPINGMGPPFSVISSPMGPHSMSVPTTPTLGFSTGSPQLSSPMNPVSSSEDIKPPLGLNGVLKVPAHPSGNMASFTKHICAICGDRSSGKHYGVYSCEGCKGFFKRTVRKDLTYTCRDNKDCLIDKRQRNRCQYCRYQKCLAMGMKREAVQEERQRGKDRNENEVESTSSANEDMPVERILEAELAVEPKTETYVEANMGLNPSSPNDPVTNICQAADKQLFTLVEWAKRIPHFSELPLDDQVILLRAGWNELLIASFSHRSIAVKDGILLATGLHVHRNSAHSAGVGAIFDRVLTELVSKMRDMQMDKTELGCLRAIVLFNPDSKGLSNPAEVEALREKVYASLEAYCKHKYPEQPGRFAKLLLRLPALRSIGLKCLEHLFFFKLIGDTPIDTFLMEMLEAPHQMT
Method in brief: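 Read-out: beta-lactamase FRET ratio (405 nm excitation, 460 and 530 nm emission) after 2 hr substrate loading at room temperature. Cells were RXR-alpha-UAS-bla HEK 293T treated with compounds for 16 hr in 2% charcoal-stripped FBS medium.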

[10] = qHTS assay to identify small molecule agonists of the RXR signaling pathway - cell viability counter screen (AID 1159529)
Method in brief: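 HEK 293T RXRa-bla cells, 2% CS-FBS; 5 h settle; cpd 16 h 37 C, 5% CO2; CellTiter-Glo 30 min RT, luminescence. Tetraoctyl ammonium bromide as positive control.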

[11] = qHTS assay to identify small molecule antagonists of the retinoid acid receptor (RAR) signaling pathway - cell viability counter screen (AID 1159551); note: nearly all actives have a fitted effect of over 35% in size
Method in brief: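 C3RL4 RARE-luciferase cells, 1,000/well, incubated overnight, then dosed with compound plus 1 uM retinol (final). After 6 hr at 37 C, viability read by CellTiter-Glo ATP luminescence following 30 min at room temperature.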

[12] = qHTS assay to identify small molecule antagonists of the retinoic acid receptor (RAR) signaling pathway (AID 1159552; note: nearly all actives have a fitted effect of over 50% in size; note: potency is the fitted concentration of half-maximal effect)
Method in brief: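 Cells of the C3RL4 line were seeded, incubated overnight, then dosed with compounds in DMSO followed immediately by retinol (1 uM final). Six hours later luciferase detection reagent went in; signal was measured after 30 min at RT.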

[13] = qHTS assay to identify small molecule agonists of the retinoic acid receptor (RAR) signaling pathway (AID 1159553)
Method in brief: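 C3RL4 RARE-luciferase cells were seeded at 1,000/well and grown overnight at 37 C, then exposed to compounds for 6 hr at 37 C, 5% CO2. Luciferase reagent was added and luminescence was read after 30 min at room temperature.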

[14] = qHTS assay to identify small molecule antagonists of the estrogen related receptor (ERR) signaling pathway - cell viability counter screen (AID 1224818); note: series mostly up to about 46 µM
Method in brief: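 ERR cells, 2,000 per well, compound added after 6 h and incubated 17.5 h at 37 C. Viability read by CellTiter-Fluor fluorescence after a further 30 min at 37 C.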

[15] = qHTS assay to identify small molecule antagonists of the estrogen related receptor signaling pathway with the pleiotropic PPARgamma coactivator (PGC) cell viability counter screen (AID 1224822; note: series mostly up to about 46 µM)
Method in brief: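 PGC/ERR cells rested 6 h, then compound-treated 17.5 h at 37 C. CellTiter-Fluor added for 30 min at 37 C, viability measured by fluorescence intensity.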

[16] = target: Nuclear receptor ROR-gamma (Homo sapiens) (UniProt P51449); test: qHTS assay to identify small molecule antagonists of the retinoid-related orphan receptor gamma (ROR-gamma) signaling pathway (AID 1159521)
Method in brief: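 CHO Tet-on RORγ, RORE-luc reporter. Cpd 2 h pre-incubation, then dox hyclate 1 uM final, 16 h, 37 C/5% CO2. ONE-Glo luminescence; decrease = antagonist.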

[17] = qHTS assay to identify small molecule antagonists of the estrogen related receptor (ERR) signaling pathway (AID 1224819)
Method in brief: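 ERR reporter cell line (NTP) plated at 2,000 cells/well, settled 6 h at 37C/5% CO2, then exposed to LOPAC compounds for 18 h at 37C. One-Glo luciferase luminescence read after 30 min at room temperature.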

[18] = qHTS assay to identify small molecule agonists of the estrogen related receptor (ERR) signaling pathway (AID 1224820)
Method in brief: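 ERR reporter cell line (from NTP), 2,000 cells/well, incubated 6 h before compound addition, then 18 h at 37 C. Luminescence measured 30 min after One-Glo reagent at room temperature.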

[19] = tested on: estrogen-related receptor alpha (ERRalpha) with PGC-1alpha coactivator, human; test: qHTS assay to identify small molecule antagonists of the estrogen related receptor signaling pathway with the pleiotropic PPARgamma coactivator (PGC) (AID 1224821; calls by dose curve)
Method in brief: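 PGC/ERR reporter cell line, plated 6 h before compound addition, then exposed 18 h at 37 °C. Luciferase activity read by luminescence 30 min after One-Glo addition; decrease indicates antagonism.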

[20] = qHTS assay to identify small molecule agonists of the estrogen related receptor signaling pathway with the pleiotropic PPARgamma coactivator (PGC) (AID 1224823)
Method in brief: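 PGC/ERR reporter cells seeded 6 h, then exposed to compounds (23 nL in DMSO) for 18 h at 37 C. One-Glo luciferase luminescence read after 30 min at room temperature.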

SMILES	Potency [1]	Potency [2]	Potency [3]	Potency [4]	Potency [5]	Potency [6]	Potency [7]	Potency [8]	Potency [9]	Potency [10]	Potency [11]	Potency [12]	Potency [13]	outcome [14]	outcome [15]	Potency [16]	Potency [17]	outcome [18]	Potency [19]	outcome [20]
C[N+](C)(C)CCOC(=O)CCC(=O)OCC[N+](C)(C)C	inactive	inactive	inactive	inactive	inactive	inactive	inactive	inactive	inactive	inactive	inactive	inactive	inactive	inactive	inactive					
Nc1ccccc1S(=O)(=O)c1ccccc1	inactive	inactive	inactive	inactive	inactive	inactive	inactive	inactive	inactive	inactive	inactive	inactive	inactive							
O=C1CCC(=O)O1	inactive	inactive	inactive	inactive	inactive	inactive	inactive	inactive	inactive	inactive	inactive	inactive	inactive							
ClCCOCCOCCCl	inactive	inactive	inactive	inactive	inactive	inactive	inactive	inactive	inactive	inactive	inactive	inactive	inactive							
O=CC1CC=CCC1 (stereo not given)	inactive	inactive	inactive	inactive	inactive	inactive	inactive	inactive	inactive	inactive	inactive	inactive	inactive							
COCC(C)OC(C)=O (stereo not given)	inactive	inactive	inactive	inactive	inactive	inactive	inactive	inactive	inactive	inactive	inactive	inactive	inactive							
Cc1ncc(CO)c(C=O)c1O	inactive	inactive	inactive	inactive	inactive	inactive	inactive	inactive	inactive	inactive	inactive	inactive	inactive							
CC(C)=CCC/C(C)=C/CC/C(C)=C/CO	49 µM (active)	inactive	inactive	inactive	inactive	inactive					inactive	68.6 µM (active)	inactive			inactive				
CCCCCCCCCCCCN1CCCCCC1=O	30.9 µM (active)		54.9 µM (active)	inactive	inactive	inactive					inactive	inactive	inactive			inactive				
COc1cc2nc(N(C)CCCNC(=O)C3CCCO3)nc(N)c2cc1OC (stereo not given)	inactive	inactive	inactive	inactive	inactive	inactive	inactive	inactive	inactive	inactive	inactive	inactive	inactive	inactive	inactive		inactive	inactive	inactive	inactive
NCc1ccccc1Sc1ccccc1CO	inactive	inactive	inactive	inactive	inactive	inactive	inactive	inactive	inactive	inactive	inactive	inactive	inactive							
C=C(C)C(=O)OCCOCC	inactive	inactive	inactive	inactive	inactive	inactive	inactive	49.2 µM (active)	inactive	inactive	inactive	inactive	inactive							
CCN(CC)CCOC(=O)C(c1ccccc1)C1CCCCC1 (stereo not given)	inactive	inactive	inactive	inactive	inactive	inactive							inactive			inactive				
CCC(=O)O[C@]1(C(=O)CCl)[C@@H](C)C[C@H]2[C@@H]3CCC4=CC(=O)C=C[C@]4(C)[C@@]3(F)[C@@H](O)C[C@@]21C	inactive	inactive	inactive	inactive	inactive	inactive	inactive	inactive	inactive	inactive	inactive	inactive	inactive							
O=P(O)(OCc1ccccc1)OCc1ccccc1	inactive		inactive	inactive	inactive	inactive	inactive	inactive	inactive	inactive	inactive	inactive	inactive							
Nc1cccc([N+](=O)[O-])c1	inactive	inactive	inactive	inactive	inactive	inactive	inactive	inactive	inactive	inactive	inactive		inactive							
CCCCCCCCCOS(=O)(=O)O	inactive	inactive	inactive	inactive	inactive	inactive	inactive	inactive	inactive	inactive	inactive									
CCOC(=O)C(=O)CCc1ccccc1	inactive	inactive	inactive	inactive	inactive	inactive	inactive	inactive	inactive	inactive	inactive	inactive	inactive							
O=C(Cl)c1cc(C(=O)Cl)cc(C(=O)Cl)c1	inactive		inactive	inactive	inactive	61.1 µM (active)	inactive	inactive	inactive	inactive	inactive	inactive								
COc1cc(Cl)c(OC)cc1N	inactive	inactive	inactive	inactive	inactive	inactive	inactive	inactive	inactive	inactive	inactive	inactive	inactive							
